The text below walks through data of PubChem BioAssay (NCI).

Among the test systems are DU-145 prostate; K-562 leukemia; MALME-3M melanoma; RXF 393 renal; SF-268 CNS; SF-295 CNS; SF-539 CNS; UACC-257 melanoma; M14 melanoma; HCT-15 colon; HT29 colon; SNB-75 CNS; SNB-19 CNS; U251 CNS; PC-3 prostate; SK-MEL-5 melanoma; UACC-62 melanoma; SK-MEL-28 melanoma.
Common to all, as to test: NCI-60 one-dose screen, 48 h (100 = growth as untreated, 0 = no growth, -100 = all killed)
Holding throughout (conditions): 10 µM unless noted

About 83,000 compounds went through this panel and 20% of them were active in at least one assay; those are over-represented in the sample as a whole.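 Step 1: grow cells in 96-well plates. Step 2: add test compound at a single concentration. Step 3: incubate 48 h. Step 4: record percent growth.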 Values without a mark were called inactive. The source made the active and inactive calls. Rule for the calls: active = growth percent below 10; inactive = the rest.

Turning to `Nc1cc2ccccc2c(=O)n1NC(=O)c1ccc(I)cc1`, the growth was 102% in the assay on DU-145 prostate; 90.4% in the assay on K-562 leukemia; 97.4% in the assay on MALME-3M melanoma; 108% in the assay with RXF 393 renal; 94.9% in the assay with SF-268 CNS; 97.6% with SF-295 CNS. Also, the growth with SF-539 CNS is 96.5%; in the assay on UACC-257 melanoma it was 93.3%; with M14 melanoma, 102%; in the assay with HCT-15 colon, 102%; with HT29 colon, 101%; with SNB-75 CNS, 70%. Further, the growth with SNB-19 CNS is 95.6%; in the assay with U251 CNS, 97.4%; with PC-3 prostate, 100%; in the assay with SK-MEL-5 melanoma it was 101%; in the assay on UACC-62 melanoma, 93.2%; in the assay on SK-MEL-28 melanoma, 103%.

Take `Cc1ccc2c(N)c(C(=O)Nc3ccc(OC(F)(F)F)cc3)sc2n1`: the growth with DU-145 prostate was 82.1%; in the assay with K-562 leukemia, 9.66% (active); in the assay with MALME-3M melanoma, 75.3%; in the assay with RXF 393 renal it was 86.3%; in the assay with SF-268 CNS, 98.9%; with SF-295 CNS, 42.9%. Further, the growth with SF-539 CNS is 36.5%; in the assay with UACC-257 melanoma, 70%; in the assay with M14 melanoma, 82.9%; in the assay with HCT-15 colon, 61%; in the assay on HT29 colon, 75.2%; with SNB-75 CNS it was 91.8%. The growth in the assay on SNB-19 CNS was 79.5%; in the assay with U251 CNS it was 84.6%; with PC-3 prostate, 58.4%; in the assay with SK-MEL-5 melanoma it was 26%; in the assay on UACC-62 melanoma, 61.2%; with SK-MEL-28 melanoma, 85.5%.

For the molecule `N#Cc1c(-c2ccc(Cl)cc2)nc2n[nH]c(-c3ccc(Cl)cc3)c2c1-c1ccc(C(F)(F)F)cc1`, the growth in the assay on DU-145 prostate was 19.8%; in the assay with K-562 leukemia it was -21.3% (active); in the assay with MALME-3M melanoma it was -25.8% (active); with RXF 393 renal, -14.7% (active); in the assay with SF-268 CNS, 6.49% (active); with SF-295 CNS, -54% (active). Further, the growth with SF-539 CNS is -79.3% (active); with UACC-257 melanoma, 7.34% (active); with M14 melanoma, -53.3% (active); in the assay with HCT-15 colon, -47.2% (active); in the assay with HT29 colon it was 0.823% (active); in the assay with SNB-75 CNS it was -17.5% (active). Moreover, the growth is 11.3% in the assay on SNB-19 CNS; -33.6% (active) in the assay on U251 CNS; 8.27% (active) with PC-3 prostate; -84% (active) with SK-MEL-5 melanoma; -58.6% (active) in the assay with UACC-62 melanoma; 1.54% (active) with SK-MEL-28 melanoma.

Turning to `COc1cc(/C=C/C(=O)c2nnn(-c3ccc(Cl)cc3)c2C)cc(OC)c1OC`, the growth in the assay on DU-145 prostate is 17.3%; in the assay with K-562 leukemia it was 3.43% (active); in the assay on MALME-3M melanoma it was 49%; in the assay on RXF 393 renal it was 49.7%; with SF-268 CNS, 38.8%; with SF-295 CNS it was 51.8%. Besides, the growth in the assay on SF-539 CNS is 52%; with UACC-257 melanoma, 35.3%; in the assay with M14 melanoma it was 30.4%; in the assay on HCT-15 colon, 12.4%; in the assay with HT29 colon, 15.5%; in the assay with SNB-75 CNS it was 22.5%. The growth was 60.3% in the assay with SNB-19 CNS; 17.3% in the assay with U251 CNS; 30.6% in the assay on PC-3 prostate; 21.5% in the assay on SK-MEL-5 melanoma; 28.7% in the assay with UACC-62 melanoma; 46.9% in the assay with SK-MEL-28 melanoma.

As to `COc1ccc([C@H](C)Nc2nc(Cl)nc3ccccc23)cc1`, the growth is 74.2% in the assay on DU-145 prostate; 9.94% (active) in the assay on K-562 leukemia; 66.5% in the assay with MALME-3M melanoma; 78.3% with RXF 393 renal; 76.6% with SF-268 CNS; 20.2% with SF-295 CNS. Moreover, the growth in the assay with SF-539 CNS is 68.3%; with UACC-257 melanoma it was 48.2%; with M14 melanoma, 78.8%; in the assay on HCT-15 colon, 56.1%; in the assay on HT29 colon, 28.8%; with SNB-75 CNS it was 93.4%. The growth is 60.6% in the assay with SNB-19 CNS; 74.2% with U251 CNS; 77.1% with PC-3 prostate; 5.57% (active) with SK-MEL-5 melanoma; 47.8% in the assay with UACC-62 melanoma; 59.9% in the assay on SK-MEL-28 melanoma.

Turning to `Cc1ncsc1-c1ccc(CNC(=O)[C@@H]2C[C@@H](O)CN2C(=O)[C@@H](NC(=O)C2(F)CC2)C(C)(C)C)c(OCCOCCOCCOCCOc2nc(Nc3cc(S(C)(=O)=O)ccc3N[C@@H](c3cccc4c3OC(F)(F)O4)c3ncccc3Cl)nc(N3CCNCC3)n2)c1`, the growth was 69% in the assay on DU-145 prostate; 23.1% in the assay on K-562 leukemia; 41.4% in the assay on MALME-3M melanoma; 65.3% in the assay on RXF 393 renal; 65.7% with SF-268 CNS; 101% in the assay with SF-295 CNS. For the same molecule, the growth in the assay with SF-539 CNS was 70.1%; in the assay with UACC-257 melanoma, 94.4%; in the assay with M14 melanoma, 97.5%; in the assay with HCT-15 colon, 99.4%; in the assay on HT29 colon, 88.1%; with SNB-75 CNS, 63.2%. The growth is 64.8% with SNB-19 CNS; 65.8% in the assay on U251 CNS; 71.7% in the assay with PC-3 prostate; 65.4% with SK-MEL-5 melanoma; 84.8% in the assay on UACC-62 melanoma; 89.2% in the assay with SK-MEL-28 melanoma.

As to `Cn1nc(C(F)(F)F)cc1-c1cc(Cl)c(COc2ccc(Cl)cc2)c(-c2ccc(Cl)c(C(F)(F)F)c2)c1O`, the growth in the assay with DU-145 prostate was 8.66% (active); in the assay on K-562 leukemia it was 1.2% (active); in the assay with MALME-3M melanoma, -52.4% (active); with RXF 393 renal, -47.7% (active); in the assay on SF-268 CNS, -0.375% (active); in the assay with SF-295 CNS, -70.8% (active). Further, the growth in the assay with SF-539 CNS is -77.9% (active); in the assay with UACC-257 melanoma, -31.4% (active); with M14 melanoma it was -67% (active); with HCT-15 colon, -39.5% (active); in the assay with HT29 colon, 6.65% (active); in the assay with SNB-75 CNS it was -22.5% (active). The growth in the assay with SNB-19 CNS is -11.5% (active); in the assay on U251 CNS, -24.8% (active); in the assay with PC-3 prostate, -12.3% (active); with SK-MEL-5 melanoma, -74.4% (active); in the assay with UACC-62 melanoma, -86.1% (active); in the assay on SK-MEL-28 melanoma, -48.8% (active).

`Clc1cccc(Cl)c1/C=C/c1cc(/C=C/c2ccc(Br)cc2)c2ccccc2n1`: the growth in the assay on DU-145 prostate was 110%; in the assay on K-562 leukemia, 99.5%; in the assay with MALME-3M melanoma it was 91.8%; with RXF 393 renal, 83.4%; in the assay on SF-268 CNS, 110%; in the assay with SF-295 CNS, 99.2%. For the same molecule, the growth in the assay with SF-539 CNS was 95.7%; with UACC-257 melanoma it was 105%; with M14 melanoma, 101%; in the assay on HCT-15 colon, 101%; in the assay with HT29 colon it was 105%; in the assay with SNB-75 CNS, 95.9%. Besides, the growth in the assay on SNB-19 CNS is 92.5%; in the assay with U251 CNS, 101%; in the assay with PC-3 prostate it was 96.2%; with SK-MEL-5 melanoma, 104%; in the assay on UACC-62 melanoma, 83.5%; with SK-MEL-28 melanoma, 104%.
